Screens deposited in PubChem by Corson Lab, School of Medicine, Indiana University.
FECH block – inhibitors of human ferrochelatase, primary screen, biochemical, purified FECH, Ni-mesoporphyrin absorbance | Ferrochelatase, mitochondrial (Homo sapiens), P22830 | Ni-mesoporphyrin absorbance 550 nm | calls only at 10 µM (by protocol) | actives 3.3% (n = 20,000);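 active = enzyme reaction rate more than 3 SD below the solvent-only control wells on the same plate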;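 note: lower slope than DMSO wells means FECH inhibition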
Target sequence (P22830 whole entry, looked up): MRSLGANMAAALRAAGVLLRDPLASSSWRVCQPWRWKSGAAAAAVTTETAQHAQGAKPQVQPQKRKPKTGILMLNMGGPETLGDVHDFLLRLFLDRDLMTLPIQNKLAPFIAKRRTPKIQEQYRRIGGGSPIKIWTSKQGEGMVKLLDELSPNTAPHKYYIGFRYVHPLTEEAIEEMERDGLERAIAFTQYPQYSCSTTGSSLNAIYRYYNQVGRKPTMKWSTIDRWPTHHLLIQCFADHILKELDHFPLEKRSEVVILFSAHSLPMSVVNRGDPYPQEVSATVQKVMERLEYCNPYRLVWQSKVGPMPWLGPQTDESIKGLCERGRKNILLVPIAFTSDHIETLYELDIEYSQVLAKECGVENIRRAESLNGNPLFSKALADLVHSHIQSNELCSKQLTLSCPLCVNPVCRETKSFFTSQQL
* marks the source's active call; other numbers are inactive results. Only a selection was taken, and hits are over-represented in it overall.

Results for O=C(NCCCN1CCN(C2CCCCC2)CC1)C1CCCN1c1nnc(N2CCCC2=O)s1 (configuration not stated) ?
FECH block: active

Results for CSc1nccc(-c2ccc(Cl)cc2Cl)n1 ?
FECH block: active

Results for CC(C)N(Cc1ccccc1Cl)C(=O)CCn1cccn1 ?
FECH block: inactive

How did Cc1nc2ncccn2c1C(=O)N1[C@@H]2CC[C@H]1CNC(=O)C2 do in these assays?
FECH block: inactive

What do the screens show for `Cc1ccc(C(=O)Nc2nc3n(n2)C(c2ccc(F)cc2)C=C(c2ccc(C)cc2)N3)cc1` (configuration not stated)?
FECH block: inactive

Results for CCCc1cc(Sc2ccc(NC(=O)c3ccc(OC)c(OC)c3)cc2)n2ncnc2n1 ?
FECH block: inactive

How did Cc1cccc(OCC(=O)Nc2cccc(OCc3cc(=O)n4ccc(C)cc4n3)c2)c1 do in these assays?
FECH block: inactive

What do the screens show for `COc1ccccc1CNC(=O)c1[nH]cnc1C(=O)NC1CCCc2ccccc21` (configuration not stated)?
FECH block: active

How did COc1ccccc1-c1nc(Cn2c(=O)c3cnc(-c4ccc(C)cc4)nc3n(C)c2=O)c(C)o1 do in these assays?
FECH block: active

What do the screens show for `Cc1ccc(N2C(=O)CCS2(=O)=O)cc1S(=O)(=O)N(Cc1ccccc1)c1ccccc1`?
FECH block: inactive

How did CCN1C(SCC(=O)Nc2cc(Cl)c(OC)cc2OC)=NS(=O)(=O)c2ccccc21 do in these assays?
FECH block: inactive

What do the screens show for `Cn1nc(C(=O)NCc2ccccc2)c2c1CCN(C(=O)c1ccccc1Cl)C2`?
FECH block: inactive

What do the screens show for `CCCc1cc(=O)n2[nH]c(CNc3cc(Cl)ccc3OC)nc2n1`?
FECH block: inactive

What do the screens show for `O=C(CN1c2ccc(F)cc2-c2ccccc2S1(=O)=O)NCCCn1ccnc1`?
FECH block: inactive

How did Cc1ccc(C(=O)Nc2nc3n(n2)C(c2ccc(Cl)cc2)C=C(c2ccccc2)N3)cc1 (configuration not stated) do in these assays?
FECH block: inactive

How did CCc1ccc(C2=C(C)C(=O)N(CC(=O)Nc3cc(C)ccc3OC)S2(=O)=O)cc1 do in these assays?
FECH block: inactive

How did O=C(NCCc1ccccc1)N1CCCCC1CCn1ccnc1 (configuration not stated) do in these assays?
FECH block: inactive

How did COc1ccccc1-n1nc(C(C)C)nc1CCc1cccnc1 do in these assays?
FECH block: inactive

Results for Cc1ccc(N(Cc2nc3nc(C)cc(C)n3n2)C(=O)c2cccc(C)c2)cc1 ?
FECH block: active

How did Cc1ccc(OCC(=O)Nc2cccc(OCc3cc(=O)n4ccc(C)cc4n3)c2)cc1 do in these assays?
FECH block: inactive

What do the screens show for `O=C1N(CCc2ccccc2)CCCC1(O)CNCc1ccc(Cl)cc1` (configuration not stated)?
FECH block: inactive

Results for COC(=O)c1cc(CN2CCCC(OCc3cccnc3)C2)cs1 (configuration not stated) ?
FECH block: inactive

Results for Cc1ccc(N2C(=O)N(Cc3ccc(C(C)(C)C)cc3)c3ccccc3S2(=O)=O)cc1F ?
FECH block: inactive

What do the screens show for `Cc1ccc(N(Cc2nc3nc(C)cc(C)n3n2)S(=O)(=O)c2ccccc2)cc1`?
FECH block: active

Results for Cc1cc(C)cc(NC(=O)N2CCN(CCn3c(C(F)(F)F)nc4cccnc43)CC2)c1 ?
FECH block: inactive

How did CN1CCCC2(CC1)CCN(S(=O)(=O)c1ccccc1F)CC2 do in these assays?
FECH block: inactive

Results for Cc1ccc(Nc2nc(N3CCCC(C)C3)nc3c2cnn3-c2ccccc2)cc1 (configuration not stated) ?
FECH block: inactive

Results for COc1ccc(C(=O)Nc2nc3n(n2)C(c2ccccc2)C=C(c2ccccc2)N3)cc1OC (configuration not stated) ?
FECH block: active

How did Cc1cccc(Cn2nc(C)cc2NC(=O)Cc2nonc2C)c1 do in these assays?
FECH block: inactive

Results for CCOCCCNC(=O)CN1c2ccc(CC)cc2-c2ccccc2S1(=O)=O ?
FECH block: active

Results for COC(=O)c1cc2n(n1)CCN(C(=O)c1cc(C)n3nc(C)cc3n1)C2 ?
FECH block: inactive

What do the screens show for `CN(CCOc1ccccc1)c1ncnc2[nH]ccc12`?
FECH block: active

How did CCCS(=O)(=O)NCCn1c(C(F)(F)F)nc2cccnc21 do in these assays?
FECH block: inactive

How did COCCNC(=O)C1CCCN(C2CCN(c3ncc(F)cn3)CC2)C1 (configuration not stated) do in these assays?
FECH block: inactive

What do the screens show for `O=c1cc(CNCc2ccccc2)nc2nc(NCc3ccccc3)[nH]n12`?
FECH block: active

Results for O=C(CN1c2ccc(Br)cc2-c2ccccc2S1(=O)=O)Nc1cccnc1 ?
FECH block: active

What do the screens show for `CCOc1ccccc1NCc1cc(=O)n2[nH]c(-c3ccc(C(C)(C)C)cc3)nc2n1`?
FECH block: inactive

Results for O=C1CN(Cc2ccccc2Cl)S(=O)(=O)c2ccccc2N1Cc1ccccc1 ?
FECH block: inactive

Results for COCCNc1nc(Nc2cccc(C)c2)c2cnn(-c3ccccc3)c2n1 ?
FECH block: inactive

How did COc1cccc(NC(=O)CN2CCCN(Cc3cccc(C)c3)S2(=O)=O)c1 do in these assays?
FECH block: active

Results for Cc1ccc(C2(O)CCN(C(=O)c3cnnn3-c3ccccc3)CC2)nc1 ?
FECH block: inactive

Results for O=S(=O)(NCc1nc2cccnc2n1C1CC1)c1cccc2nsnc12 ?
FECH block: inactive

How did O=C(CNCc1ccccc1Cn1cccn1)Nc1cnccn1 do in these assays?
FECH block: inactive

Results for CCCc1c(C)nc2ncnn2c1Sc1ccc(NS(=O)(=O)c2cc(OC)ccc2OC)cc1 ?
FECH block: inactive

Results for CC(C)NCc1cc(=O)n2[nH]c(NCc3ccccc3)nc2n1 ?
FECH block: inactive

What do the screens show for `O=C(Nc1cnc2n1CCCC2)c1coc2c1C(=O)CCC2`?
FECH block: inactive

Results for CCn1nc(C(C)C)cc1C(=O)NCC1CCCN(S(C)(=O)=O)C1 (configuration not stated) ?
FECH block: inactive

What do the screens show for `CC(C)CCNC(=O)C1CCN(c2ccc(-c3cccs3)nn2)CC1`?
FECH block: inactive

What do the screens show for `CN(CC(O)CO)C(=O)CCC(=O)NC1CCCCCCC1` (configuration not stated)?
FECH block: inactive

Results for Cn1ccc2c(-c3cccc(O)c3)ccnc21 ?
FECH block: inactive

What do the screens show for `Cc1cccc(C)c1NC(=O)NCCc1nc2cccnc2n1Cc1ccccc1`?
FECH block: inactive

Results for NS(=O)(=O)c1ccc(NC(=O)Nc2ccc(-c3noc(C4CCC4)n3)cc2)cc1 ?
FECH block: inactive

What do the screens show for `O=C(NCCCN1CCOCC1)C1CCCN(Cc2ccco2)C1` (configuration not stated)?
FECH block: inactive

How did CCCc1cc(Sc2ccc(NC(=O)c3cccc(OC)c3)cc2)n2ncnc2n1 do in these assays?
FECH block: active

How did O=S(=O)(Nc1nc2n(n1)C(c1ccc(F)cc1)C=C(c1ccccc1)N2)c1ccccc1 (configuration not stated) do in these assays?
FECH block: inactive

How did CCc1cccc(C)c1NC(=O)CN1CCCN(Cc2ccc(C)cc2)S1(=O)=O do in these assays?
FECH block: inactive

What do the screens show for `COc1cccc(C(=O)Nc2cccc(OCc3cc(=O)n4ccc(C)cc4n3)c2)c1`?
FECH block: inactive

How did Cc1ccc(Cc2nc3nc4c(c(=O)n3[nH]2)CCCC4)cc1 do in these assays?
FECH block: inactive
